Sampled rows, rich in hits. Any-hit rate of the full collection: about 3.6%.
mHTT CaM bind = inhibitors of human mutant huntingtin-calmodulin interaction; AID 1671202; 190,000 compounds, 3.6% hits; AlphaScreen His-mHTT/GST-CaM binding, luminescence; P42858; inhibition, % at 15 µM;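 further: 0% = both proteins with DMSO and 100% = one protein alone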
Pf apPOL block = Pf-apPOL DNA polymerase inhibition | Recombinant Pf-apPOL, molecular beacon fluorescence, 1.5 h | inhibition, % at 10 µM | 210,000 compounds, 0.25% hits | AID 1794808
* marks the source's active call; other numbers are inactive results; i = inactive; · = no result shown; + = active, no number; ! = not active in a repeat. No stated cut-off is given here; in the data, active means inhibition above about 50%; inactive means the rest.

SMILES | mHTT CaM bind | Pf apPOL block
Cc1ccc(C(=O)O)cc1N=Cc1cc([N+](=O)[O-])cc([N+](=O)[O-])c1O | -3 | -4
COc1ccccc1C1C(C#N)=C(N)SC(N)=C1C#N | 8 | -5
COc1ccc(NC(=O)C(Cl)(Cl)Cl)c(OC)c1 | -6 | -1
Cc1ccc(C(C(=O)Nc2ccc(C(C)C)cc2)N(Cc2ccco2)C(=O)c2cnccn2)cc1 (stereo not drawn) | 69* | -9
O=C(CC1CCCC1)N1CCCCC1c1nncn1Cc1ccccc1 (stereo not drawn) | 0 | -2
Cc1c(CC(Cl)(Cl)Cl)c2c(n1-c1ccc([N+](=O)[O-])cc1)CCCC2=O | 73* | -8
COCCCNC(=O)C1(C)CCC(=O)N1CCc1ccc(Cl)cc1 (stereo not drawn) | -5 | -2
COc1ccc(OC)c(NC(=O)c2c(NCc3cccnc3)sc3c2CCCC3)c1 | 69* | -16
CCC(C)NC(=O)CN(c1cc(C(F)(F)F)ccc1Cl)S(=O)(=O)c1ccccc1 (stereo not drawn) | -3 | -5
O=C(NCc1cccs1)c1ccc(S(=O)(=O)NCc2ccc3c(c2)OCO3)o1 | -9 | -8
COc1ccccc1N1CCN(C(=O)COc2cc(C)c(Br)c(C)c2)CC1 | 56* | -5
CCOc1ccc(Br)cc1C=O | -3 | 2
O=C(Cc1cccs1)NC1CCN(c2ncnc3c2CCC3)C1 (stereo not drawn) | 30 | 8
CCN(CC)S(=O)(=O)c1ccc2oc(C(=O)Nc3ccc(OC)c(Cl)c3)c(C)c2c1 | -6 | -9
CNc1nccc(N2CCC(CC(=O)NCCN3CCCCCC3)CC2)n1 | 6 | -5
COc1cccc(CNC(=O)c2cc(-c3cccnc3)nc3ccccc23)c1 | 39 | -21
O=C(Nc1ccc([N+](=O)[O-])cc1)N1CCN(c2ccccn2)CC1 | 0 | 2
COc1cccc(CNc2ccc3c(c2)ncn3-c2ccccc2)c1OC | 48 | -1
COc1ccccc1Oc1c(C)oc2cc(OCC(=O)OCc3ccccc3)ccc2c1=O | 2 | -11
CC(C)N1C(=O)C(C)(C(=O)Nc2cccc(Cl)c2)Oc2cccnc21 (stereo not drawn) | -7 | -1
CC1=C(C(=O)NCCCN2CCN(c3cc(C)ccc3C)CC2)C2(CCCCC2)OC1=O | 12 | 0
Cc1ccc(NC(=O)CSc2nc3c(cnn3-c3ccccc3)c(=O)[nH]2)c(C)c1 | 4 | 6
Cn1nc(C(=O)NCc2ccc(F)cc2)c2c1CCN(C(=O)c1ccco1)C2 | 18 | -5
Cc1cc2ccccc2n1CCNC(=O)C(C)(C)Oc1ccc(Cl)cc1 | 60* | -2
COc1cc(OC)c(C2SCCN2S(=O)(=O)c2ccc(Cl)cc2)cc1OC (stereo not drawn) | 32 | -4
SMILES | mHTT CaM bind | Pf apPOL block
COc1ccc(C2/C=C\CN(C(=O)C3CCCCC3)CC(=O)N2Cc2ccc(F)cc2)cc1 (stereo not drawn) | 29 | 2
CC1Oc2ccccc2C=C1C=CC(=O)c1cccc(O)c1 (stereo not drawn) | 61* | -8
CC(/C=C1\N=C(c2ccc(C)c([N+](=O)[O-])c2)OC1=O)=C\c1ccccc1 | 3 | 0
Cc1ccc(/C=C2\Sc3ccccc3C2=O)cc1[N+](=O)[O-] | 14 | 2
COc1ccc(C=Nc2ccc(C(N)=O)cc2)cc1O | -4 | -1
CC12CC(NC(=O)N1CCc1ccccc1)c1ccccc1O2 (stereo not drawn) | -2 | 2
COc1cc(-c2[nH]nc3c2C(c2ccc(C(F)(F)F)cc2)C(C#N)=C(N)O3)cc(OC)c1OC (stereo not drawn) | 90* | -13
O=[N+]([O-])c1cc(CN2CCOCC2)c2cccnc2c1O | 100* | -60
COc1ccc(C2CC(O)(c3ccccc3)Oc3cc(OC)ccc32)cc1 (stereo not drawn) | 80* | -3
CCNc1cc(N2CCC(CCC(=O)Nc3cc(C)ccc3OC)CC2)ncn1 | 55* | -4
O=C(CS(=O)(=O)Cc1ccccc1)Nc1nc(-c2ccccn2)cs1 | 87* | -74
Cc1cc(O)cc2c1C(=O)C(=Cc1cc3ccccc3o1)O2 | 55* | -2
CN1CCN(C2=NC(=O)/C(=C/c3ccccc3)S2)CC1 | 2 | -7
Cc1ccc(C(=O)C(O)(O)C(F)(F)F)cc1 | · | -10
Cn1cccc1/C=N/NC(=O)c1cccs1 | i | ·
Cc1ccccc1NC(NC(=O)c1cc([N+](=O)[O-])cc([N+](=O)[O-])c1)C(Cl)(Cl)Cl (stereo not drawn) | 53* | -2
COc1ccc(C=C2Oc3c(ccc4c3CN(CCN3CCOCC3)CO4)C2=O)cc1OC | 62* | -30
COC(=O)Oc1ccc2c(=O)c(-c3ccccc3Cl)coc2c1 | 61*! | -4
COc1cccc(C(=O)N2CCN(c3ccc(Nc4ccccn4)nn3)CC2)c1OC | 14 | -9
COc1ccc(N2CCN(c3cc(N4CCN(C)CC4)ccc3[N+](=O)[O-])CC2)cc1 | 54* | -5
O=C1[C@H](Cc2ccccc2)NCCCC[C@@H](c2ccc(Cl)cc2)N1Cc1ccc(Cl)cc1 | 100* | -6
Cn1nc(C(=O)NCc2ccc(F)cc2)c2c1CCN(C(=O)CC1CCCC1)C2 | 76* | -12
O=C(Nc1ccccc1[N+](=O)[O-])c1ccc(Cl)c(S(=O)(=O)NC2CCCC2)c1 | 28 | -7
O=C(c1cc2sc(Br)cc2n1CC1CCCCO1)N1CCCC1 (stereo not drawn) | 70* | -13
CCOc1ccccc1CN1CCc2nc(N3CCN(c4ncccn4)CC3)ncc2C1 | 100* | -4
SMILES | mHTT CaM bind | Pf apPOL block
O=C(c1cn(-c2ccc(Cl)cc2)c(=O)c2ccccc12)N1CCCc2ccccc21 | 10 | 2
CCC1=NN(C(=O)c2ccccc2)C(O)(c2ccc(Br)cc2)C1 (stereo not drawn) | 33 | -2
NS(=O)(=O)c1ccc(N=C2NC(=O)/C(=C\c3ccccc3)S2)cc1 | 2 | -11
Cc1onc(-c2ccccc2)c1C1=N/C(=C\C=C\c2ccccc2)C(=O)O1 | 68* | -2
O=C(N1CCC(n2nc(-c3ccsc3)ccc2=O)CC1)C1(c2ccccc2)CC1 | -1 | -2
CCC1Oc2ccccc2C2CC(c3cccs3)=NN12 (stereo not drawn) | 75* | 3
Cc1ccc(C2=NN(C(=O)CN3CCOCC3)C(c3ccccc3Cl)C2)cc1 (stereo not drawn) | 48 | -7
Cc1ccc(NC(=O)N2CCC3(CC2)Nc2cc(F)ccc2-n2cccc23)cc1C | 54* | 32
CC1C(=O)N(Cc2cn(Cc3ccco3)nn2)CCS(=O)(=O)N1Cc1ccc(-c2cccnc2)cc1 (stereo not drawn) | 7 | -3
C[C@H]1C(c2ccc(F)cc2)=NN(c2ccccc2)[C@@H]1CO | -85 | 0
Cc1nccn1CC(O)Cn1c2ccc(Cl)cc2c2cc(Cl)ccc21 (stereo not drawn) | 100* | 3
O=S(=O)(NCc1ccco1)c1ccc2[nH]c3c(c2c1)CCCCC3 | 87* | -4
CC1C(=O)N(c2cccc3ccccc23)CCN1C(=O)c1cccs1 (stereo not drawn) | 13 | 2
Cc1nnc(C2CCCN(C(=O)NC(C)C)C2)s1 (stereo not drawn) | -9 | -2
Cc1ccc(/C=C2\NC(=O)N(Cc3ccccc3F)C2=O)cc1 | -6 | -17
COc1ccccc1NC(=O)Nc1nnc(-c2ccc([N+](=O)[O-])cc2)s1 | 3 | -5
CCc1ccc(N=c2oc3c(C)ncc(CO)c3cc2C(N)=O)cc1 | -4 | -6
Cc1ccnc(NC(=O)Cn2cccc2-c2nc(-c3ccccc3)cs2)c1 | 54* | -1
CCOc1ccc(NC(=O)C(c2ccccc2)c2ccccc2)c([N+](=O)[O-])c1 | 50* | -8
COc1ccccc1C(=O)Nc1cccc(-c2nc3ncccc3o2)c1 | 58* | 3
Cc1ccc2[nH]c3c(c2c1)CN(C)CC3 | 3 | -2
COc1ccc2c(=O)c(Oc3ccccc3Br)c(C(F)(F)F)oc2c1 | 4 | 9
COC(=O)C1=CN(Cc2cccs2)C=C(C(=O)OC)C1c1cccs1 | -27 | ·

Assay outcomes deposited in PubChem by University of Kansas High Throughput Screening Laboratory.
